Over roughly 18,000 sequences, “TetR repression strength (sort-seq, GFP reporter)” has its median near 0.23; the highest 2% begin near 0.68. What follows is part of a selection rich in the highest values, with near analogues and random picks from the rest.

TetR (class B, Tn10), sequence (P04483 whole entry): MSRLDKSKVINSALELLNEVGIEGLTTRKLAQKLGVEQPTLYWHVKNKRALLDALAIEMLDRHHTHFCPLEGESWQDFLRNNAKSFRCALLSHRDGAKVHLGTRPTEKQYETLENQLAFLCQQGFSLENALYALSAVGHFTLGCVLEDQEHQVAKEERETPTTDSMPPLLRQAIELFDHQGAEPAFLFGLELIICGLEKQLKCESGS

The target of this assay is TetR (class B, Tn10) (UniProt P04483). As to the kind of experiment: TetR repression strength (sort-seq, GFP reporter) (relative to tetO2 = 1); higher = stronger repression. The settings on record: E. coli. The gist of the method:
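In LB with 50 µg/mL chloramphenicol, E. coli SIG10-MAX holding a low-copy library with eight randomized operator positions between a constitutive promoter and sfGFP, plus constitutive TetR, grew for 5 h at 37 °C. FACS then sorted 10^6 cells into 13 fluorescence bins for Illumina sequencing of each bin. Repression strength equals the top bin index plus one less the read-weighted mean bin, normalized to the unaltered operator. Values from three independent transformations were averaged when reads were ≥30 in every replicate and the CV was ≤0.5.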
TCCCGTCTAGTTAGAGAGA: the TetR repression strength turned out to be 0.224. Consider TCCCTATCAGTCATTGAGA, for which the TetR repression strength was determined as 0.708.

Consider TCCCTATCAGTGAGAGAGA, for which the TetR repression strength was found to be 0.948. For TCCCGATTAGTAAGGGAGA the value was 0.207. TCCCTCGTAGTGGGTGAGA: the TetR repression strength was determined as 0.815. With TCCCGAGTAGTGGAGGAGA the figure was 0.155; with TCCCGATCAGTGTTAGAGA, 0.556; with TCCCGCTGAGTTTTTGAGA, 0.307.

Sequence TCCCGCTAAGTTCCTGAGA showed a TetR repression strength of 0.792.

Sequence TCCCATGGAGTTTTAGAGA returned a TetR repression strength of 0.281. For TCCCCTTGAGTCTGAGAGA the value was 0.333. With TCCCGATCAGTGCTAGAGA the figure was 0.657. For TCCCATGGAGTGATAGAGA the value was 0.548. In turn, TCCCTGGTAGTTAGAGAGA registered a TetR repression strength of 0.821. With TCCCTGTCAGTTATAGAGA the figure was 0.649. With TCCCGGCCAGTGGAGGAGA the figure was 0.19; with TCCCAACTAGTCGACGAGA, 0.701. For TCCCAGCAAGTGTGTGAGA the value was 0.1; for TCCCGGACAGTGTGAGAGA, 1.2.

On to TCCCTTAAAGTATTCGAGA, for which the TetR repression strength amounted to 0.311. In the case of TCCCTTTTAGTGAGAGAGA, the TetR repression strength came to 0.425. For TCCCGAACAGTAACGGAGA the value was 0.571; for TCCCTATAAGTAGGAGAGA, 0.228. For TCCCCTAAAGTGAAGGAGA the value was 0.721. On to TCCCAAGGAGTGGGCGAGA, for which the TetR repression strength worked out at 0.231. TCCCGCCAAGTCCCTGAGA returned a TetR repression strength of 0.389. Sequence TCCCGATCAGTGAGCGAGA showed a TetR repression strength of 0.544. With TCCCTTTAAGTAATAGAGA the figure was 0.44; with TCCCGAATAGTCGACGAGA, 0.165; with TCCCACTAAGTGATAGAGA, 0.427. For TCCCCGTGAGTACGTGAGA the value was 0.226. For the sequence TCCCTTAGAGTCCTGGAGA, the TetR repression strength was determined as 0.0777. In the case of TCCCTGGCAGTTTTTGAGA, the TetR repression strength was determined as 0.196. For TCCCTGTTAGTGGGGGAGA the value was 0.737. As to TCCCACTGAGTGCCTGAGA, the TetR repression strength turned out to be 0.139. With TCCCACCAAGTACAGGAGA, the TetR repression strength worked out at 0.186. For TCCCTAAAAGTCTACGAGA the value was 0.16; for TCCCGAGCAGTGTGTGAGA, 0.222; for TCCCGTCAAGTGGTTGAGA, 0.152. For TCCCCCCTAGTGGACGAGA the value was 0.178; for TCCCGCCCAGTAGGGGAGA, 0.163.

In turn, TCCCGTCGAGTCGTTGAGA returned a TetR repression strength of 0.134. Take TCCCGTCAAGTGGCCGAGA: the TetR repression strength was found to be 0.152. TCCCCGGAAGTTGCGGAGA had a TetR repression strength of 0.0399. Turning to TCCCGTCTAGTTTCCGAGA, the TetR repression strength was 0.169.

For TCCCTATGAGTGAGCGAGA, the TetR repression strength came to 0.278.

TCCCTATTAGTGCTAGAGA returned a TetR repression strength of 0.466.

In turn, TCCCTCTCAGTGCCAGAGA yielded a TetR repression strength of 0.585.

Consider TCCCATGGAGTTCGAGAGA, for which the TetR repression strength was 0.0732. TCCCAGTCAGTTGAAGAGA yielded a TetR repression strength of 0.858. With TCCCAATCAGTTAGGGAGA the figure was 0.146; with TCCCTATCAGTAAGTGAGA, 0.545; with TCCCTTTAAGTTCACGAGA, 0.199. With TCCCTCATAGTATTGGAGA the figure was 0.22; with TCCCAGTGAGTGATAGAGA, 0.528. With TCCCCTTTAGTTCGGGAGA the figure was 0.339; with TCCCTTAAAGTGCTCGAGA, 0.747. TCCCAGACAGTCATCGAGA: the TetR repression strength was found to be 0.368.

TCCCTATAAGTCGTCGAGA came in with a TetR repression strength of 0.307. As to TCCCTTGCAGTCAATGAGA, the TetR repression strength was found to be 0.251. TCCCTGGTAGTGGAGGAGA had a TetR repression strength of 0.101. For TCCCACAAAGTCAGTGAGA, the TetR repression strength was determined as 0.0709. Consider TCCCTTCGAGTCCGAGAGA, for which the TetR repression strength is 0.228.

TCCCGGCTAGTAGTTGAGA came in with a TetR repression strength of 0.295. With TCCCCTGGAGTCGGGGAGA the figure was 0.222; with TCCCTAACAGTGAGTGAGA, 0.514. With TCCCAGTCAGTTTGCGAGA the figure was 0.167.

Take TCCCGGGCAGTGAAGGAGA: the TetR repression strength was 0.251.

For TCCCAGGCAGTGCTTGAGA, the TetR repression strength amounted to 0.113. With TCCCGTCGAGTGTTCGAGA the figure was 0.218; with TCCCTAGGAGTACGAGAGA, 1.01; with TCCCGTAGAGTAATGGAGA, 0.344.

Take TCCCGCCTAGTAGGCGAGA: the TetR repression strength was 0.391.

As to TCCCTAACAGTGACAGAGA, the TetR repression strength is 0.559. Sequence TCCCTATCAGTGAGGGAGA displayed a TetR repression strength of 0.5. For TCCCCCGGAGTGGTTGAGA the value was 0.192. Regarding TCCCCGTCAGTGATAGAGA, the TetR repression strength is 0.35. For the sequence TCCCCGTGAGTCGATGAGA, the TetR repression strength amounted to 0.313.

Regarding TCCCCGTGAGTCAGAGAGA, the TetR repression strength was 0.963. For TCCCGCCGAGTTAAGGAGA the value was 0.19; for TCCCCACTAGTGAAGGAGA, 0.203.

As for TCCCCCCAAGTTGATGAGA, the TetR repression strength was determined as 0.369. TCCCGATCAGTTATAGAGA came in with a TetR repression strength of 0.579. For TCCCAAAAAGTGTGGGAGA the value was 0.415; for TCCCGGTAAGTAGGCGAGA, 1.05; for TCCCGCTCAGTTGTAGAGA, 0.421. For TCCCCTCTAGTGTTTGAGA the value was 0.945.

TCCCTGTCAGTCGGTGAGA returned a TetR repression strength of 0.378. With TCCCGAGCAGTGGAGGAGA the figure was 0.35; with TCCCCTGCAGTTGGAGAGA, 0.159; with TCCCGGGGAGTCCTCGAGA, 0.242. For TCCCGAGCAGTGATGGAGA the value was 0.371; for TCCCCTATAGTGGTGGAGA, 0.201; for TCCCTTTCAGTCATCGAGA, 0.53.

As for TCCCTCGGAGTCTGCGAGA, the TetR repression strength was found to be 0.522. On to TCCCCTAAAGTACAGGAGA, for which the TetR repression strength came out at 0.0737. With TCCCGTTTAGTGTTAGAGA the figure was 0.222; with TCCCGGTCAGTGAAAGAGA, 0.692. TCCCTATCAGTGATGGAGA yielded a TetR repression strength of 0.999.

TCCCGTACAGTCGGGGAGA: the TetR repression strength turned out to be 0.698. Turning to TCCCTTATAGTCTCGGAGA, the TetR repression strength amounted to 0.214. On to TCCCAGACAGTGCGAGAGA, for which the TetR repression strength was 0.219. For TCCCTTTGAGTCTATGAGA the value was 0.804; for TCCCATTAAGTGAGAGAGA, 0.478.

For the origin of these results see a collection of fitness landscapes (doi:10.1038/s41467-024-54723-y).
